# Measurements taken from PubChem BioAssay (NCI).
# The panel holds about 83,000 compounds, 20% with a hit somewhere; the sample as a whole holds those more often.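 Cells were grown in 96-well plates and exposed to the test compound at a single concentration for 48 hours; results are reported as percent growth, with values below 10 considered active.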 Unmarked numbers belong to inactive results. Activity calls are given as the source filed them.
# System: SR leukemia
# Assay: NCI-60 one-dose screen, 48 h (100 = growth as untreated, 0 = no growth, -100 = all killed)
# Conditions: 10 µM unless noted
row,SMILES,growth
1,C=C(C)[C@@H]1CC[C@]2(COC(=O)c3cccnc3)CC[C@]3(C)[C@H](CC[C@@H]4[C@@]5(C)CCCN(C(=O)c6cccnc6)C(C)(C)[C@@H]5CC[C@]43C)[C@@H]12,11.3%
2,C=C1C(=O)O[C@H]2[C@H]1CC/C(CNC(=O)/C=C/c1cc(OC)c(OC)c(OC)c1)=C\CC[C@@]1(C)O[C@@H]21,-13.8% (active)
3,O=S(=O)(c1ccc(NCSc2nc3ccccc3s2)cc1)c1ccc(NCSc2nc3ccccc3s2)cc1,83.4%
4,COc1ccc(S(=O)(=O)Oc2ccc(-c3sc4cc(OS(=O)(=O)c5ccc(OC)cc5)ccc4c3C(=O)c3ccc(OCCN4CCCCC4)cc3)cc2)cc1,102%
5,Nc1nc(N)c2c(n1)NC(c1cccc(Nc3ccnc4cc(C(F)(F)F)ccc34)c1)CC(c1ccc(Cl)cc1)=N2 (stereo not given),3.26% (active)
6,COC(=O)[C@H]1Cc2c([nH]c3ccccc23)[C@H](c2ccc3c(c2)OCO3)N1,103%
7,[2H]C([2H])([2H])Oc1c(F)cccc1/C=C/C(=O)/C=C(O)/C=C/c1cccc(F)c1OC([2H])([2H])[2H],94.8%
8,C=C(C)[C@@H]1CCC[C@]2(C(=O)OC)CC[C@]3(C)[C@@H](CC[C@@H]4[C@@]5(C)CCCNC(C)(C)[C@@H]5CC[C@]43C)[C@@H]12,54.5%
9,O=C(Nc1ncc(Cc2ccccc2)s1)c1ccc2c(c1)OCCO2,5.84% (active)
10,COc1ccc(-c2cc(-c3ccc(Nc4nc(Nc5ccc(Cl)cc5)nc(Nc5ccc(Cl)cc5)n4)cc3)no2)cc1,2.43% (active)
